A selection: hits, their analogues and other compounds. The true share with any hit is near 19%.
DT40 TDP1 CPT – DT40-hTDP1 cell growth loss with CPT | chicken DT40 Tdp1-/-;hTDP1 cells + 20 nM CPT, ATP luminescence, 48 h | Potency, µM (highest dose often 46.2 µM), inactives show at the top dose activity change, negative = growth inhibition, most hits filed as inhibitors | actives 12% (n = 420,000); note: potency is the fitted concentration of half-maximal effect; % is set by controls: 0 for no effect and ±100 for the full control effect; nearly all actives have a fitted effect of over 55% in size
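Chicken DT40 Tdp1-/- cells complemented with human TDP1, 400 cells/well, exposed to compounds plus 20 nM camptothecin for at least 48 h at 37 C; viability read as ATP content by CellTiter-Glo luminescence.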
DT40 TDP1 no CPT – qHTS for Inhibitors of human tyrosyl-DNA phosphodiesterase 1 (TDP1): qHTS in cells in absence of CPT; actives 15% (n = 420,000); DT40 Tdp1-/- hTDP1 cells, no CPT, ATP luminescence, 48 h; Potency, µM (doses to about 46.2 µM), for inactives: top-dose activity change, negative = growth inhibition, actives largely listed as inhibitors; note: potency is the fitted concentration of half-maximal effect; % is set by controls: 0 for no effect and ±100 for the full control effect; nearly all actives have a fitted effect of over 55% in size
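Growth kinetics read by CellTiter-Glo luminescence after ≥48 hr at 37 °C. Cells: DT40 Tdp1-/- stably carrying human TDP1, 400 per well, compound exposure in the absence of CPT (DMSO vehicle).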
HepG2 tox – counter-screen for TGF-b inhibitors: cytotoxicity in HepG2 cells | HepG2 CAGA-GFP viability, ATP luminescence, 18 h | Potency, µM (doses to about 46.1 µM), without a hit: at the top dose activity change, negative = cytotoxicity, hits mostly cytotoxic | actives 0.76% (n = 410,000); note: potency is the fitted concentration of half-maximal effect
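CellTiter-Glo luminescence gave cytotoxicity after 18 hours at 37 degrees C. The cells were HepG2 CAGA-GFP in 1% FBS DMEM, stimulated with 500 pg/mL TGF-beta after compound addition. %Activity was normalised to no-cell wells (complete cell-killing) and DMSO (no toxicity), and curves were fitted and classified.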
TGFb inhibitor – blocks TGF-b signaling; AID 588855; Potency, µM (top dose mostly 46.1 µM), without a hit: at the top dose activity, negative = inhibition, most hits filed as inhibitors; actives 1.2% (n = 410,000); HepG2 CAGA-GFP TGF-b/SMAD3 reporter, GFP fluorescence, 18 h; TGF-beta stimulated, 500 pg/mL final; note: potency is the fitted concentration of half-maximal effect; % is set by controls: 0 for no effect and ±100 for the full control effect; nearly all actives have a fitted effect of over 65% in size
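Smad-responsive CAGA-GFP expression was quantified in HEPG2 cells exposed to compounds and 500 pg/mL final TGF-beta for 18 h at 37 degrees C; unstimulated wells defined full inhibition.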
S-ASM inh – inhibitors of human secretory acid sphingomyelinase. P17405. placental ASM, HMU-PC fluorogenic substrate, 60 min. Potency, µM (series often up to 57.5 µM), for inactives: at the top dose activity change, negative = inhibition, most hits filed as inhibitors. actives 0.006% (n = 340,000). AID 504937; note: potency is the fitted concentration of half-maximal effect
Target sequence (P17405 47-631 limits assumed): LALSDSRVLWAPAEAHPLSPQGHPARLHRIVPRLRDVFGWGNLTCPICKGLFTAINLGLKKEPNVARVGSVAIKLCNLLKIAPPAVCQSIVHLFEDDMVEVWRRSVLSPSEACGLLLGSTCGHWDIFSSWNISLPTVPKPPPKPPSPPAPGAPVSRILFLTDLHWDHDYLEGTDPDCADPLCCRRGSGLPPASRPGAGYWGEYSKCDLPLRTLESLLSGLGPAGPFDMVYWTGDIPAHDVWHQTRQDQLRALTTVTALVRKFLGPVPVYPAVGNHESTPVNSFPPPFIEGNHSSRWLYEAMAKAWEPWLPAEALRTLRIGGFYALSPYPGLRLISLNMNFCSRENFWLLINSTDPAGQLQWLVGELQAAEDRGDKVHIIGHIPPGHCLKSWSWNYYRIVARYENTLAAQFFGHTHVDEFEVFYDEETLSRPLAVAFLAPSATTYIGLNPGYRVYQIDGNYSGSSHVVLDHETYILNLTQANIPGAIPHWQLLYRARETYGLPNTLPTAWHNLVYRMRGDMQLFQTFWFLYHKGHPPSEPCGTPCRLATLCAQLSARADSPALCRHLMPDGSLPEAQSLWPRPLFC
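Fluorogenic HMU-PC substrate (9 uM final) is turned over by placental ASM in 60 min at 37 C after a 10 min compound preincubation. Reaction ended by alkaline stop (pH 10), with fluorescence read at 386/447 nm.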
IL1B secr inh – inflammasome signaling inhibition, IL-1 beta readout; actives 4.7% (n = 360,000); THP-1 LPS/ATP IL-1B secretion, AlphaLISA, 16 h; hits give low values; AID 743279; activity change, % at 57.5 µM; in the data active = activity change below about -50%; inconclusive = mostly about -30% to -49%; note: % is set by controls: 0 for no effect and ±100 for the full control effect
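Secreted IL-1B measured by AlphaLISA bead assay after 16 h compound exposure of THP-1 cells; compounds (final up to 57.5 uM) added 1 h before LPS (250 ng/mL) and ATP (1.25 mM) stimulation; lower signal means less secretion.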
An asterisk follows results filed as active; [ ] = dose if it differs, or a comment. Unless noted, calls come from the whole dose curve; as a rule, active = well fitted curve in the direction sought with a large enough effect; inconclusive = small, poorly fitted or top-dose-only effect, or another doubt; inactive = no such curve, though single readings can be large; an effect the other way counts as inactive or inconclusive.

Screening Nc1cc(-c2ccc(Br)cc2)nn1Cc1ccccc1 returned DT40 TDP1 CPT inconclusive, DT40 TDP1 no CPT -18.1%, HepG2 tox -17.8%, TGFb inhibitor -9.1%, S-ASM inh -7.1% and IL1B secr inh -68.8*.
`CN(CCc1ccccc1)c1cc2c(c3c1ccn3C)C1CCC2C1` (stereo unspecified) gave DT40 TDP1 CPT 16.4µM*, DT40 TDP1 no CPT inconclusive, HepG2 tox -10.3%, TGFb inhibitor -17.1% and IL1B secr inh 5.3.
Cc1cc(C)c(S(=O)(=O)NCC23C=CC(O2)C2C(=O)N(c4ccccc4)C(=O)C23)c(C)c1 (stereo unspecified) was read as DT40 TDP1 CPT inconclusive, DT40 TDP1 no CPT inconclusive, HepG2 tox -81.4%, TGFb inhibitor -19.5%, S-ASM inh -2.4% and IL1B secr inh -3.9.
Screening COc1cc(OC)c(NC2=CC(=O)C(=O)c3ccccc32)cc1Cl returned DT40 TDP1 CPT 11.6µM*, DT40 TDP1 no CPT 18.4µM*, HepG2 tox -0.1%, TGFb inhibitor inconclusive, S-ASM inh -0.6% and IL1B secr inh inconclusive.
For Cc1cc(NC(=O)CCN2C(=O)c3ccccc3C2=O)no1 the results were DT40 TDP1 CPT -9.0%, DT40 TDP1 no CPT -7.7%, HepG2 tox 16.4%, TGFb inhibitor -4.9%, S-ASM inh 1.7% and IL1B secr inh -3.7.
For O=C(NCCCN1CCOCC1)c1ccc(NS(=O)(=O)c2ccccc2)cc1 the results were DT40 TDP1 CPT 11.6%, DT40 TDP1 no CPT 3.6%, HepG2 tox -29.8%, TGFb inhibitor -5.5%, S-ASM inh 2.9% and IL1B secr inh inactive.
Screening Cc1cc(C)n(-c2ccc(C(=O)NCC(=O)Nc3cc(Cl)ccc3Cl)cc2)n1 returned DT40 TDP1 CPT -18.0%, DT40 TDP1 no CPT inconclusive, HepG2 tox -2.8%, TGFb inhibitor -27.8%, S-ASM inh -2.0% and IL1B secr inh -3.3.
`CC(Sc1nnc(-c2ccccc2F)n1N)C(=O)NCC1CCCO1` (stereo unspecified) gave DT40 TDP1 CPT -9.3%, DT40 TDP1 no CPT -3.1%, HepG2 tox -11.6%, TGFb inhibitor 7.2%, S-ASM inh -0.4% and IL1B secr inh -1.6.
`CCC(Sc1nc2n[nH]c(C)c2c(=N)n1-c1cccc(Cl)c1C)C(=O)N(CC)CC` (stereo unspecified) gave DT40 TDP1 CPT inconclusive, DT40 TDP1 no CPT inconclusive, HepG2 tox 4.1%, TGFb inhibitor 27.8%, S-ASM inh 0.0% and IL1B secr inh -6.7.
For O=C(NCc1cccs1)C(=O)NCC(c1ccco1)N1CCN(c2ccccc2F)CC1 (stereo unspecified) the results were DT40 TDP1 CPT 23.1µM*, DT40 TDP1 no CPT inconclusive, HepG2 tox -1.4%, TGFb inhibitor -12.1%, S-ASM inh -1.4% and IL1B secr inh 17.0.
For Cc1ccnc(NC(=S)NC(=O)c2ccco2)c1 the results were DT40 TDP1 CPT 18.1%, DT40 TDP1 no CPT -16.9%, HepG2 tox -18.6%, TGFb inhibitor 3.8%, S-ASM inh 1.4% and IL1B secr inh 23.7.
For NNC(=O)CCn1c2ccccc2c2ccccc21 the results were DT40 TDP1 CPT -22.4%, DT40 TDP1 no CPT inconclusive, HepG2 tox 7.7%, TGFb inhibitor 20.2%, S-ASM inh 0.7% and IL1B secr inh 10.3.
Screening Cc1cnc(SCC2CCCO2)nc1C1CCCN(Cc2nc(-c3ccccc3)cs2)C1 (stereo unspecified) returned DT40 TDP1 CPT -0.8%[9.04 µM] and DT40 TDP1 no CPT inconclusive.
Screening CCC(=O)N1CCC1(C)C(=O)Nc1cccc(OC)c1 (stereo unspecified) returned DT40 TDP1 CPT -8.2%, DT40 TDP1 no CPT -5.3%, HepG2 tox 3.4%, TGFb inhibitor 6.4% and IL1B secr inh 11.4.
Cc1cccc(Cn2c(SCC(=O)Nc3ccccc3)nc3c2c(=O)[nH]c(=O)n3C)c1 was read as DT40 TDP1 CPT inconclusive, DT40 TDP1 no CPT 20.6µM*, HepG2 tox -13.7%, TGFb inhibitor 0.7%, S-ASM inh 0.5% and IL1B secr inh inconclusive.
For CCOc1ccc(NC(=O)C2CSC(c3ccncc3)=N2)cc1 (stereo unspecified) the results were DT40 TDP1 CPT 23.1µM*, DT40 TDP1 no CPT inconclusive, HepG2 tox -8.9%, TGFb inhibitor -0.2%, S-ASM inh 3.1% and IL1B secr inh -11.4.
For c1ccc(-c2nc(NCc3ccco3)c3ccccc3n2)nc1 the results were DT40 TDP1 CPT 2.59µM*, DT40 TDP1 no CPT 2.59µM*, HepG2 tox -41.0%, TGFb inhibitor -26.1%, S-ASM inh 4.3% and IL1B secr inh 96.6.
`Cc1ccc(S(=O)(=O)N2CCCc3cc(NS(=O)(=O)c4ccc(F)cc4)ccc32)cc1` gave DT40 TDP1 CPT inconclusive, DT40 TDP1 no CPT 18.4µM*, HepG2 tox -33.7% and TGFb inhibitor inconclusive.
For COC(=O)c1cc(Cl)ccc1NC(=O)CSc1ncc(S(=O)(=O)c2ccc(Br)cc2)c(=O)[nH]1 the results were DT40 TDP1 CPT 6.7%, DT40 TDP1 no CPT -3.0%, HepG2 tox -23.2% and TGFb inhibitor inconclusive.
O=C(Nc1ccc(Cl)c(Cl)c1)N(Cc1c[nH]c2ccccc12)C1CCCCC1 was read as DT40 TDP1 CPT 5.8µM*, DT40 TDP1 no CPT 9.2µM*, HepG2 tox -1.1% and TGFb inhibitor -6.8%.
Screening COc1ccc(OCCCCc2c(C)n[nH]c2C)cc1 returned DT40 TDP1 CPT 23.1µM*, DT40 TDP1 no CPT inconclusive, HepG2 tox -20.2%, TGFb inhibitor -10.1%, S-ASM inh -0.3% and IL1B secr inh -3.8.
CCC(CC)c1nnc(NC(=O)CCS(=O)(=O)Cc2ccccc2)s1 was read as DT40 TDP1 CPT inconclusive, DT40 TDP1 no CPT 14.6µM*, HepG2 tox 18.4%, TGFb inhibitor -6.1%, S-ASM inh 1.7% and IL1B secr inh -17.6.
For CCCCNc1c(C(=O)OCC)c(C)nc2c1cnn2CC the results were DT40 TDP1 CPT 13µM*, DT40 TDP1 no CPT 20.6µM*, HepG2 tox -17.7%, TGFb inhibitor -0.4%, S-ASM inh -3.9% and IL1B secr inh 0.6.
CC(=O)c1ccccc1-c1ccc2c(c1)CC(CNC(=O)Cc1c[nH]c3ccccc13)O2 (stereo unspecified) was read as DT40 TDP1 CPT 13.4%[9.04 µM] and DT40 TDP1 no CPT -10.2%.
